Measured values published in PubChem BioAssay (NCI).
This is part of a sample that, as a whole, favours compounds with a hit. Of some 83,000 tested, about 20% had one in any assay.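 How to read the values: 0–100, growth inhibition (40 = 60% inhibited); 0, no net growth; -100 to 0, cell death (-40 = 40% of starting cells died; -100 = all dead).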 A number with no mark means an inactive call. Activity calls are given as the source filed them. The calls were made as follows: active = growth percent below 10; inactive = the rest.

Experiments:
Assay in all cases: NCI-60 one-dose screen, 48 h (100 = growth as untreated, 0 = no growth, -100 = all killed)
Conditions in all cases: 10 µM unless noted
NCI-H23 lung = tested on: NCI-H23 lung
NCI-H226 lung = tested on: NCI-H226 lung
NCI-H322M lung = tested on: NCI-H322M lung
HOP-62 NSCLC = tested on: HOP-62 NSCLC
NCI-H460 lung = tested on: NCI-H460 lung
HOP-92 NSCLC = tested on: HOP-92 NSCLC
NCI-H522 lung = tested on: NCI-H522 lung
A549/ATCC NSCLC = tested on: A549/ATCC NSCLC
786-0 renal = tested on: 786-0 renal
COLO 205 colon = tested on: COLO 205 colon
DU-145 prostate = tested on: DU-145 prostate
K-562 leukemia = tested on: K-562 leukemia
MALME-3M melanoma = tested on: MALME-3M melanoma
MDA-MB-231 breast = tested on: MDA-MB-231 breast
RXF 393 renal = tested on: RXF 393 renal
SF-268 CNS = tested on: SF-268 CNS
SF-295 CNS = tested on: SF-295 CNS
SF-539 CNS = tested on: SF-539 CNS
UACC-257 melanoma = tested on: UACC-257 melanoma
M14 melanoma = tested on: M14 melanoma

| Structure (SMILES) | growth (NCI-H23 lung) | growth (NCI-H226 lung) | growth (NCI-H322M lung) | growth (HOP-62 NSCLC) | growth (NCI-H460 lung) | growth (HOP-92 NSCLC) | growth (NCI-H522 lung) | growth (A549/ATCC NSCLC) | growth (786-0 renal) | growth (COLO 205 colon) | growth (DU-145 prostate) | growth (K-562 leukemia) | growth (MALME-3M melanoma) | growth (MDA-MB-231 breast) | growth (RXF 393 renal) | growth (SF-268 CNS) | growth (SF-295 CNS) | growth (SF-539 CNS) | growth (UACC-257 melanoma) | growth (M14 melanoma) |
| --- | --- | --- | --- | --- | --- | --- | --- | --- | --- | --- | --- | --- | --- | --- | --- | --- | --- | --- | --- | --- |
| COc1cc2cc(Oc3ccc(NC(=O)Nc4ccc(F)c(C(F)(F)F)c4)cc3)c(C)nc2cc1OCCN(C)C | 102% | 104% | 102% | 104% | 101% | 69.8% | 96.1% | 93.2% | 88.8% | 117% | 106% | 3.63% (active) | 92.7% | 103% | 76.5% | 98.5% | 104% | 102% | 105% | 95.7% |
| O=[N+]([O-])c1ccc(NC(=S)NNC(=S)Nc2ccc(Br)cc2)cc1 | 86.1% | 97.3% | 63.3% | 94.9% | 97.6% | 99.9% | 81.1% | 83.9% | 99.2% | 112% | 104% | 49.1% | 89.4% | 91.6% | 103% | 101% | 72.6% | 95.2% | 95.2% | 87.9% |
| COc1cccc2c1C=CC1(O2)Oc2cccc(OC)c2C=C1C (stereo not given) | 34.8% | 57.4% | 46.1% | 55.9% | 7.1% (active) | -5.13% (active) | 12.6% | 25.1% | 26.9% | 16.6% | 31.5% | 8.28% (active) | 60.4% | 0.892% (active) | -18.2% (active) | 55.3% | 6.46% (active) | -9.43% (active) | 73.9% | 1.02% (active) |
| O=C(CSc1cc[n+](CCCCO)c2ccccc12)n1ccc2ccccc21 | 95.8% | 89.6% | 96.8% | 91.8% | 99.2% | 103% | 99.4% | 103% | 108% | 106% | 110% | 98.2% | 99.7% | 88.2% | 107% | 109% | 99.7% | 99.2% | 95.2% | 96.6% |
| Cc1ccc(NC(=O)/C=C/c2ccc(OCCCOc3ccc4c(C)cc(=O)oc4c3)cc2)cc1 | 75.1% | 56.8% | 37.8% | 48.5% | 38.8% | 35.7% | 51.9% | 82.9% | 44.3% | 82.2% | 60.6% | 90.7% | 44.8% | 54.6% | 44.1% | 39.1% | 50.1% | 57.8% | 69.8% | 88.3% |
| CCc1cc(O)ccc1Nc1cc(-c2ccc(-n3cccn3)cc2)[nH]n1 | 74.7% | 87.3% | 64% | 37% | 45% | 139% | 38% | 56.2% | 84.9% | 49.8% | 71.5% | 18.9% | 110% | 92.9% | 108% | 66% | 36.5% | 79.4% | 70% | 47.4% |
| COc1ccc(OC)c(CCn2cncc2-c2c[nH]c3ccc(Cl)cc23)c1 | 38.1% | 59.5% | 88.4% | 49.5% | 46.1% | 20.8% | 3.34% (active) | 33.3% | 69.7% | 29.8% | 60.5% | 15.8% | 45.9% | 62.6% | 62.8% | 50.5% | 28.9% | 71.6% | 23% | 48.4% |
| Nc1ccc(Nc2ncnc3sc4c(c23)CCN(Cc2ccccc2)C4)cc1 | 102% | 91.5% | 101% | 103% | 105% | 92.2% | 91.3% | 100% | 105% | 115% | 106% | 96.7% | 103% | 86.6% | 91.2% | 101% | 97.8% | 78.5% | 106% | 106% |
| O=C(/C=C/c1ccccc1Cl)Nc1ncc(Cc2cc(Cl)ccc2Cl)s1 | 50.9% | 39.4% | 48.5% | 22% | 8.08% (active) | 35.4% | 12.3% | 40% | 33.3% | 5.37% (active) | 30.7% | 12.9% | 39.7% | 49.4% | 17.2% | 43.9% | 14.7% | 1.2% (active) | 61.5% | 18.2% |
| CC1=C(C)C(=O)C(Nc2ccc3c(c2)OCO3)=C(Br)C1=O | 90% | 93% | 96.5% | 92.9% | 100% | -22.9% (active) | 96.5% | 102% | 103% | 122% | 109% | 3.43% (active) | 112% | 69.4% | 105% | 96.7% | 96.8% | 106% | 94.3% | 105% |
| C=C1CCc2nc(SCC(=O)O)ccc2N1 | 95.6% | 99% | 105% | 103% | 102% | 120% | 96.7% | 108% | 106% | 107% | 110% | 98.5% | 104% | 105% | 94.1% | 103% | 104% | 101% | 105% | 94.8% |
| CCCCCC[n+]1ccc(SCC(=O)n2ccc3ccccc32)c2ccccc21 | 63.8% | 79.5% | 94% | 90.2% | 99.5% | 81.2% | 73.5% | 101% | 102% | 99.4% | 94.1% | 51.7% | 91.4% | 89.5% | 113% | 101% | 82.2% | 96.3% | 100% | 89% |
| O=C(CSc1nnc(-c2ccc(Cl)cc2)n1-c1ccccc1)Nc1cccc(F)c1 | 23.6% | 20.9% | 36.7% | 50.3% | 17.4% | 57.8% | 52.2% | 2.72% (active) | 0.989% (active) | 80.1% | 58.1% | 48% | 52.7% | 27% | 25.6% | 56.2% | 9.38% (active) | -1.04% (active) | 85.9% | 62.9% |
| CCn1c2ccc(/C=N/N(C)S(=O)(=O)CCN(C)C)cc2c2cc(/C=N/N(C)S(=O)(=O)CCN(C)C)ccc21 | 43.4% | 40.8% | 80.8% | 101% | 73.5% | 42.4% | 36% | 84.5% | 50.3% | 92.8% | 77.3% | 8.55% (active) | 62.7% | 55% | 46.9% | 76.7% | 80% | 4.32% (active) | 92.8% | 66% |
| N#Cc1nc(-c2ccccc2)oc1N1CCC(C2(C(F)(F)F)N=N2)CC1 | 91.6% | 97% | 107% | 113% | 102% | 90.1% | 96.8% | 99.8% | 101% | 103% | 103% | 90% | 102% | 93.8% | 99.4% | 101% | 101% | 99.2% | 102% | 102% |
| CCOC(=O)c1ccc(NC2=CC(=O)C(C)=C(C)C2=O)cc1 | 51% | 95.6% | 104% | 70.5% | 98.4% | 113% | 87.5% | 117% | 106% | 115% | 109% | 61.6% | 97.1% | 75.2% | 93.2% | 85.6% | 52.1% | 99.2% | 84.1% | 89.7% |
